In PubChem BioAssay (NCI):
About 83,000 compounds went through this panel and 20% of them were active in at least one assay; those are over-represented in the sample as a whole.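 Method: cells in 96-well plates; compound added at one concentration; 48 h incubation; percent growth measured; values under 10 scored active.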 Values without a mark were called inactive.

These molecules were tested on SK-MEL-2 melanoma (assay: NCI-60 one-dose screen, 48 h (100 = growth as untreated, 0 = no growth, -100 = all killed)). Conditions: 10 µM unless noted.

| Structure (SMILES) | growth [%] |
| --- | --- |
| O=S(=O)(c1ccc(NC(=S)NCc2cccnc2)cc1)N1CCCCC1 | 41.6 |
| Nc1ccccc1SC1CC(=O)N(c2ccc(Cl)c(Cl)c2)C1=O (configuration not stated) | 12.9 |
| OCC1CCC(O)C(CO)N1 (configuration not stated) | 129 |
| N#C/C(=C\c1ccc2c(c1)OCO2)c1ccccc1 | 76.5 |

What follows are molecules tested on EKVX NSCLC in the same assay as above. Conditions: 10 µM unless noted.

| Structure (SMILES) | growth [%] |
| --- | --- |
| COC(=O)Cc1cc(COC(C)=O)ccc1C | 119 |
| CC(=O)c1ccc(C)cc1 | 98.5 |
| Nc1cccc2cccc(O)c12 | 94.6 |
| CC(CCC#N)(CCC#N)C(=O)c1ccccc1 | 115 |
| NS(=O)(=O)c1cc(=O)[nH]c(=O)[nH]1 | 112 |
| Cc1nc(O)cc(=O)[nH]1 | 108 |
| O=C(OC1CCCC1)c1ccccc1Cl | 111 |
| CC(C)c1ccc(C(=O)OCCCl)cc1 | 102 |
| CCCCNC(=O)c1ccc(OCC)cc1 | 103 |
| CCOC(=O)C(C#N)=C1CCN(C)CC1 | 112 |
| CCOc1ccc(C(=O)NCC(C)C)cc1 | 106 |
| Cc1ccc(NC(=O)c2ccccc2Cl)cc1 | 105 |
| CCCCCCCCNC(=O)C(C)C | 99.9 |
